Reference: PubChem BioAssay (NCATS)
Records with an inconclusive call do not appear. Unmarked numbers belong to inactive results. Active and inactive are the calls of the source. Calls come from the whole dose curve; as a rule, active = well fitted cell-killing curve with a large enough effect; inconclusive = small, poorly fitted or top-dose-only effect, or effect the other way; inactive = no such curve, though single readings can be large or run the other way. Peptide text beside a SMILES is read from it.

Assay: Quantitative High-Throughput drug screen in 47 multiple myeloma cell lines against the NCATS MIPE library collection: OPM1_PLB cell viability assay (AID 1918989); note: nearly all actives have a fitted effect of over 40% in size
Details: CellTiter-Glo, 48 h; series mostly up to 45.8 µM; viability (% of control): at the top concentration
Description: PI: Beverly A. Mock Ph.D.
Laboratory of Cancer Biology and Genetics,
Center for Cancer Research, National Cancer Institute,
National Institute of Health, Bethesda, Maryland
Drug resistance and disease progression are common in multiple myeloma (MM) patients, underscoring the need for new therapeutic combinations. […] We hypothesized that effective combinations would reduce MYC expression and enhance p16 activity. […] These preclinical data identify potentially useful drug combinations for evaluation in drug-resistant MM and reveal potential mechanisms of combined drug sensitivity.
Described herein is the primary MIPE qHTS used to cherrypick compounds. Validated compounds were then further tested for potential synergistic activiy.
[1] Peat TJ, Gaikwad SM, Dubois W, Gyabaah-Kessie N, Zhang S, Gorjifard S, Phyo Z, Andres M, Hughitt VK, Simpson RM, Miller MA, Girvin AT, Taylor A, Williams D, D'Antonio N, Zhang Y, Rajagopalan A, Flietner E, Wilson K, Zhang X, Shinn P, Klumpp-Thomas C, McKnight C, Itkin Z, Chen L, Kazandijian D, Zhang J, Michalowski AM, Simmons JK, Keats J, Thomas CJ, Mock BA. Drug combinations identified by high-throughput screening promote cell cycle transition and upregulate Smad pathways in myeloma. Cancer Lett. 2023 Aug 1;568:216284. doi: 10.1016/j.canlet.2023.216284. Epub 2023 Jun 24. PMID: 37356470; PMCID: PMC10408729.
SEQUENCE No. (e.g., 1, 2, 3, etc.); […] (e.g., Cells, Incubation, Reagent, etc.); VALUE and DESCRIPTION.
1; Cells; 5 uL; white, solid bottom 1536-well Greiner assay plate.
2; Compounds; 23 nL; Kalypsis pin tool (Wako USA) equipped with a 1536-well pin head to transfer to the assay plates.
3; Incubation; 48 hours; 37C incubation.
4; Reagent;5uL; CellTiter Glo (Promega).
5; Detector; 425V; Luminescence; Viewlux PerkinElmer.
NOTES (numbers refer to Sequence numbers above)
1. The cell-based screening methods employed in this study were like those previously published. Briefly, the corresponding myeloma cell lines were screened in 1,536-well plates with 500 cells, 5-uL per well for inhibition of cell viability (assessed by measuring ATP levels with CellTiterGlo).
2. NCATS MIPE 4.0 library of approved and investigational drugs were added using the Kalypsis pin tool. Wells treated with DMSO only for 100% viability and media only for 0% viability were used as controls.
3. The assay plates were covered and incubated for 48 hours in a 37C, 5% CO2 incubator with controlled humidity.
4. After 48 hours, CellTilter-GloTM luminescent substrate mix (Promega) reagent was added to the assay plate and plates we incubated for 5 min at room temperature.
5. Signal was measured as median relative luminescence units on a ViewLux (PerkinElmer) multiplate reader.
[1] Heske CM, Davis MI, Baumgart JT, Wilson K, Gormally MV, Chen L, Zhang X, Ceribelli M, Duveau DY, Guha R, Ferrer M, Arnaldez FI, Ji J, Tran HL, Zhang Y, Mendoza A, Helman LJ, Thomas CJ. Matrix Screen Identifies Synergistic Combination of PARP Inhibitors and Nicotinamide Phosphoribosyltransferase (NAMPT) Inhibitors in Ewing Sarcoma. Clin Cancer Res. 2017 Dec 1;23(23):7301-7311. doi: 10.1158/1078-0432.CCR-17-1121. Epub 2017 Sep 12. PMID: 28899971; PMCID: PMC6636827.
Potency is the fitted concentration of half-maximal effect.

Row | SMILES | Potency | viability (% of control) [%]
1 | COc1ccc(C2(C#N)CCC(C(=O)O)CC2)cc1OC1CCCC1 (stereo not given) | 7.43 µM (active) | 
2 | O=C1c2ccccc2-c2n[nH]c3cccc1c23 |  | 110
3 | CCCCC(CC)COC(=O)C(C#N)=C(c1ccccc1)c1ccccc1 (stereo not given) |  | 138
4 | CCCCCCCCOc1ccccc1C(=O)Nc1ccc(C(=O)OCC[N+](C)(CC)CC)cc1 | 18.7 µM (active) | 
5 | CC(S)C(=O)NCC(=O)O (stereo not given) |  | 133
6 | CN(C)c1ccc2nc3ccc(=[N+](C)C)cc-3sc2c1 | 3.72 µM (active) | 
7 | O=c1ccc2ccc(O)c(O)c2o1 | 18.7 µM (active) | 
8 | CCCOc1ccc2nc(NC(=O)OC)[nH]c2c1 | 0.0187 µM (active) | 
9 | c1cnc2cc3c(cc2n1)C1CNCC3C1 |  | 115
10 | N[C@@H](Cc1cc(I)c(Oc2cc(I)c(O)c(I)c2)c(I)c1)C(=O)O |  | 122
11 | CS(=O)(=O)OCCCCOS(C)(=O)=O |  | 140
12 | Nc1nc(Cl)nc2c1ncn2[C@H]1C[C@H](O)[C@@H](CO)O1 | 18.7 µM (active) | 
13 | O=c1cc(N2CCOCC2)oc2c(-c3ccccc3)cccc12 | 10.5 µM (active) | 
14 | COC(=O)[C@H](Cc1ccccc1)NC(=O)[C@@H](N)CC(=O)O (H-Asp-Phe-OMe) |  | 111
15 | CCCCc1ccc2nc(NC(=O)OC)[nH]c2c1 | 0.0209 µM (active) | 
16 | O=c1c(O)c(-c2ccc(O)cc2O)oc2cc(O)cc(O)c12 |  | 125
17 | NC(=NCc1ccccc1)NC(=O)c1nc(Cl)c(N)nc1N | 16.6 µM (active) | 
18 | CCN(CC)C(=S)SSC(=S)N(CC)CC | 0.001 µM (active) | 
19 | NNc1nncc2ccccc12 |  | 138
20 | Cc1ccc(NC(=O)c2ccc(CN3CCN(C)CC3)cc2)cc1Nc1nccc(-c2cccnc2)n1 | 23.5 µM (active) | 

Row | SMILES | Potency | viability (% of control) [%]
21 | O=C(O)c1cccc(-c2noc(-c3ccccc3F)n2)c1 |  | 154
22 | CCN(CCO)CCCC(C)Nc1ccnc2cc(Cl)ccc12 (stereo not given) |  | 119
23 | Oc1ccc(OCc2ccccc2)cc1 |  | 119
24 | COC(=O)C1=C(C)NC(C)=C(C(=O)OC(C)C)C1c1cccc2nonc12 (stereo not given) | 26.4 µM (active) | 
25 | CCc1nc(N)nc(N)c1-c1ccc(Cl)cc1 | 2.35 µM (active) | 
26 | COc1c(O)cc2c(c1O)[C@@H]1O[C@H](CO)[C@@H](O)[C@H](O)[C@H]1OC2=O |  | 123
27 | Cc1cc(Cl)ccc1OCCCC(=O)NO | 20.9 µM (active) | 
28 | Nc1ccc(S(N)(=O)=O)cc1 |  | 144
29 | COc1cc(Nc2c(C#N)cnc3cc(OCCCN4CCN(C)CC4)c(OC)cc23)c(Cl)cc1Cl | 2.64 µM (active) | 
30 | O=c1oc2cc(O)ccc2s1 |  | 122
31 | CN(C)C(=O)[C@H](O)[C@H](Cc1ccccc1)NC(=O)c1cc2cc(Cl)ccc2[nH]1 | 6.62 µM (active) | 
32 | CC(=O)N1CCN(c2ccc(OC[C@H]3CO[C@](Cn4ccnc4)(c4ccc(Cl)cc4Cl)O3)cc2)CC1 | 16.6 µM (active) | 
33 | Cc1ccc(S(=O)(=O)NC(=O)NN2CC3CCCC3C2)cc1 (stereo not given) | 20.9 µM (active) | 
34 | Nc1nc(N)c(N=O)c(OCC2CCCCC2)n1 | 7.43 µM (active) | 
35 | O=C(NOCC1CC1)c1ccc(F)c(F)c1Nc1ccc(I)cc1Cl | 18.7 µM (active) | 
36 | CCCCN(CCCC)CCC(O)c1cc2c(Cl)cc(Cl)cc2c2cc(C(F)(F)F)ccc12 (stereo not given) | 18.7 µM (active) | 
37 | O=C(O)CCNC(=O)c1ccc(N=Nc2ccc(O)c(C(=O)O)c2)cc1 |  | 153
38 | O=C(NCC1CCCCN1)c1cc(OCC(F)(F)F)ccc1OCC(F)(F)F (stereo not given) | 9.35 µM (active) | 
39 | O=C1NC(=O)C(c2ccccc2[N+](=O)[O-])=C1Nc1ccc(O)c(Cl)c1 |  | 113
40 | Cc1cccc(C#Cc2ccccc2)n1 | 8.33 µM (active) | 
